In ChEMBL document CHEMBL2218924, “A broad activity screen in support of a chemogenomic map for kinase signalling research and drug discovery” (Biochem J, 2013):

Target: Casein kinase I isoform gamma-1 (Homo sapiens) (UniProt Q9HCP0)
Conditions: at 1 µM

Sequence of Casein kinase I isoform gamma-1 (Homo sapiens) (Q9HCP0 whole entry, looked up, canonical isoform): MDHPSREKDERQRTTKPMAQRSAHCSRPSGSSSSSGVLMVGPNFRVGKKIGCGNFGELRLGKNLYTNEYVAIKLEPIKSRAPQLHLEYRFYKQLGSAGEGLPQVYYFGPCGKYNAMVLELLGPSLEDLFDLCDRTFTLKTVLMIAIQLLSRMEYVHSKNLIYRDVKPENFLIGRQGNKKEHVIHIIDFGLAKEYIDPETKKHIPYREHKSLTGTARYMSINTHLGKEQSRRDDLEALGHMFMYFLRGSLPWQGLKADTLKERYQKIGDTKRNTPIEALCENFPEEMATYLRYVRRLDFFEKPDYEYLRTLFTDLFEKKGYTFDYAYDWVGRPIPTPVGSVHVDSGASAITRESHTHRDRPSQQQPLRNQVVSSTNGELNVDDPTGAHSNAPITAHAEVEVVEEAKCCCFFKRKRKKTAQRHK

Row | Compound | residual activity [%]
1 | CCN(CC)C(=O)c1ccc(Nc2nc(OCC3CCCCC3)c3nc[nH]c3n2)cc1 | 42
2 | Oc1c2ccccc2c2c3c(cccc13)N=N2 | 99
3 | N#CC(C#N)=C(N)/C(C#N)=C/c1ccc(O)cc1 | 83
4 | O=C1NC(=O)/C(=C\c2ccc3nccnc3c2)S1 | 92
5 | COc1ccc(OC)c2c(=S)c3ccccc3[nH]c12 | 99
6 | O=c1c2ccccc2[nH]c(=S)n1CCN1CCC(=C(c2ccc(F)cc2)c2ccc(F)cc2)CC1 | 82
7 | Cn1cc(/C=C2\C(=O)Nc3ccc(S(N)(=O)=O)cc32)c2ccccc21 | 88
8 | CC(C)n1cnc2/c(=N/c3cccc(Cl)c3)nc(NCCO)[nH]c21 | 8
9 | COc1cc2ncnc(N3CCN(C(=O)Nc4ccc(Oc5ccccc5)cc4)CC3)c2cc1OC | 88
10 | O=c1cc(-c2cccc3c2Sc2ccccc2S3)oc(N2CCOCC2)c1 | 101
11 | CN(C)CCCn1cc(C2=C(c3c[nH]c4ccccc34)C(=O)NC2=O)c2ccccc21 | 107
12 | Cc1cccc(-c2[nH]c(C(C)(C)C)nc2-c2ccc3c(c2)OCO3)n1 | 101
13 | COc1cc2ncnc(Nc3ccc(Oc4ccccc4)cc3)c2cc1OC | 93
14 | Cc1cc2ncc(-c3ccccc3)nc2cc1C | 93
15 | NC(=O)c1ccc2[nH]c(-c3ccc(Oc4ccc(Cl)cc4)cc3)nc2c1 | 78

Target: Casein kinase I isoform gamma-1 (Homo sapiens) (UniProt Q9HCP0)
Conditions: at 10 µM

Row | Compound | residual activity [%]
16 | Nc1n[nH]c2nnc(-c3c(-c4ccccc4)nn4ccccc34)cc12 | 84
17 | Cc1nc2cc3nc(-c4cccs4)cnc3cc2n1C | 89
18 | N#Cc1cnc2cnc(NCc3cccnc3)cc2c1Nc1ccc(F)c(Cl)c1 | 93
19 | Nc1nc(Nc2ccc(S(N)(=O)=O)cc2)nn1C(=S)Nc1c(F)cccc1F | 1
20 | Oc1ccc(-c2nc(-c3ccc(F)cc3)c(-c3ccncc3)[nH]2)cc1 | 59
21 | Cn1nc2c3c(cccc31)C(=O)c1ccccc1-2 | 82
22 | COc1cccc(-c2cc(=O)c3ccccc3o2)c1N | 88
23 | CC[n+]1c(/C=C/N(C)c2ccccc2)n(-c2ccccc2)c2ccc(-c3nc4ccccc4s3)cc21 | 100
24 | O=[N+]([O-])c1ccc(-c2nc(-c3ccc(F)cc3)c(-c3ccncc3)[nH]2)cc1 | 88
25 | COc1cc2ncc(-c3ccccc3)nc2cc1OC | 78
26 | CCC(=O)Nc1ccc2ncnc(Nc3cccc(Br)c3)c2c1 | 95
27 | CCOc1cc2ncnc(Nc3cccc(Br)c3)c2cc1OCC | 87
28 | c1ccc(-c2n[nH]c3c2oc2ccccc23)cc1 | 73
29 | Nc1ccc2ncnc(NCCc3ccc(Oc4ccccc4)cc3)c2c1 | 82
30 | CN(C)c1ccc(/C=C2\C(=O)Nc3ccccc32)cc1 | 74
31 | O=Nc1c(-c2c(O)[nH]c3ccccc23)[nH]c2ccccc12 | 19
32 | O=C(Nc1cccc(Nc2nccc(Nc3cccc(C(F)(F)F)c3)n2)c1)C1CC1 | 94

Row | Compound | residual activity [%]
33 | CO[C@H]1C[C@@H]2CC[C@@H](C)[C@@](O)(O2)C(=O)C(=O)N2CCCC[C@H]2C(=O)O[C@H]([C@H](C)C[C@@H]2CC[C@@H](O)[C@H](OC)C2)CC(=O)[C@H](C)/C=C(\C)[C@@H](O)[C@@H](OC)C(=O)[C@H](C)C[C@H](C)/C=C/C=C/C=C/1C | 101
34 | CCN(CC)C(=O)c1ccc(Nc2nc(OCC3CCCCC3)c3nc[nH]c3n2)cc1 | 7
35 | Oc1c2ccccc2c2c3c(cccc13)N=N2 | 48
36 | N#CC(C#N)=C(N)/C(C#N)=C/c1ccc(O)cc1 | 99
37 | O=C1NC(=O)/C(=C\c2ccc3nccnc3c2)S1 | 44
38 | Cc1cc(Nc2nc(-c3ccccc3)nc3ccccc23)n[nH]1 | 28
39 | COc1ccc(OC)c2c(=S)c3ccccc3[nH]c12 | 77
40 | O=c1c2ccccc2[nH]c(=S)n1CCN1CCC(=C(c2ccc(F)cc2)c2ccc(F)cc2)CC1 | 78
41 | Cn1cc(/C=C2\C(=O)Nc3ccc(S(N)(=O)=O)cc32)c2ccccc21 | 52
42 | CC(C)n1cnc2/c(=N/c3cccc(Cl)c3)nc(NCCO)[nH]c21 | 0
43 | COc1cc2ncnc(N3CCN(C(=O)Nc4ccc(Oc5ccccc5)cc4)CC3)c2cc1OC | 79
44 | O=c1cc(-c2cccc3c2Sc2ccccc2S3)oc(N2CCOCC2)c1 | 43
45 | Cc1cccc(-c2[nH]c(C(C)(C)C)nc2-c2ccc3c(c2)OCO3)n1 | 100
46 | COc1cc2ncnc(Nc3ccc(Oc4ccccc4)cc3)c2cc1OC | 89
47 | Cc1cc2ncc(-c3ccccc3)nc2cc1C | 87
48 | NC(=O)c1ccc2[nH]c(-c3ccc(Oc4ccc(Cl)cc4)cc3)nc2c1 | 57

Target: Casein kinase I isoform delta (Homo sapiens) (UniProt P48730)
Sequence (P48730 whole entry, looked up, canonical isoform): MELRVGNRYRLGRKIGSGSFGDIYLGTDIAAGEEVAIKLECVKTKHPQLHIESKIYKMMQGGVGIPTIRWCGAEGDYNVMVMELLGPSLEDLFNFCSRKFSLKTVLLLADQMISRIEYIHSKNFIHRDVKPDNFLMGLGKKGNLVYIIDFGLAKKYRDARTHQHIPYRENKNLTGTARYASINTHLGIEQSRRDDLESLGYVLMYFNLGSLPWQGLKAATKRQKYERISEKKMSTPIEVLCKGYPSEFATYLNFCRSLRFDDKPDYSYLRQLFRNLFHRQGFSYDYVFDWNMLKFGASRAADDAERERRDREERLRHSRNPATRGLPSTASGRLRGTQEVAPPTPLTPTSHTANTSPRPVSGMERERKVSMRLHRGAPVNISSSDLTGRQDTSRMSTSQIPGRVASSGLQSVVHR
Conditions: at 1 µM

Row | Compound | residual activity [%]
49 | Nc1n[nH]c2nnc(-c3c(-c4ccccc4)nn4ccccc34)cc12 | 60
50 | Cc1nc2cc3nc(-c4cccs4)cnc3cc2n1C | 95
51 | N#Cc1cnc2cnc(NCc3cccnc3)cc2c1Nc1ccc(F)c(Cl)c1 | 79
52 | Nc1nc(Nc2ccc(S(N)(=O)=O)cc2)nn1C(=S)Nc1c(F)cccc1F | 59
53 | Oc1ccc(-c2nc(-c3ccc(F)cc3)c(-c3ccncc3)[nH]2)cc1 | 7
54 | Cn1nc2c3c(cccc31)C(=O)c1ccccc1-2 | 15
55 | COc1cccc(-c2cc(=O)c3ccccc3o2)c1N | 102
56 | CC[n+]1c(/C=C/N(C)c2ccccc2)n(-c2ccccc2)c2ccc(-c3nc4ccccc4s3)cc21 | 87
57 | COc1cc2ncc(-c3ccccc3)nc2cc1OC | 72
58 | CCC(=O)Nc1ccc2ncnc(Nc3cccc(Br)c3)c2c1 | 97
59 | CCOc1cc2ncnc(Nc3cccc(Br)c3)c2cc1OCC | 84
60 | c1ccc(-c2n[nH]c3c2oc2ccccc23)cc1 | 75
61 | Nc1ccc2ncnc(NCCc3ccc(Oc4ccccc4)cc3)c2c1 | 77
62 | CN(C)c1ccc(/C=C2\C(=O)Nc3ccccc32)cc1 | 56
63 | O=Nc1c(-c2c(O)[nH]c3ccccc23)[nH]c2ccccc12 | 14
64 | Cc1cncc2cccc(S(=O)(=O)N3CCCN(C(=O)CN)C[C@H]3C)c12 | 83
65 | O=C(Nc1cccc(Nc2nccc(Nc3cccc(C(F)(F)F)c3)n2)c1)C1CC1 | 82

Row | Compound | residual activity [%]
66 | CO[C@H]1C[C@@H]2CC[C@@H](C)[C@@](O)(O2)C(=O)C(=O)N2CCCC[C@H]2C(=O)O[C@H]([C@H](C)C[C@@H]2CC[C@@H](O)[C@H](OC)C2)CC(=O)[C@H](C)/C=C(\C)[C@@H](O)[C@@H](OC)C(=O)[C@H](C)C[C@H](C)/C=C/C=C/C=C/1C | 84
67 | CCN(CC)C(=O)c1ccc(Nc2nc(OCC3CCCCC3)c3nc[nH]c3n2)cc1 | 71
68 | Oc1c2ccccc2c2c3c(cccc13)N=N2 | 5
69 | N#CC(C#N)=C(N)/C(C#N)=C/c1ccc(O)cc1 | 82
70 | O=C1NC(=O)/C(=C\c2ccc3nccnc3c2)S1 | 88
71 | Cc1cc(Nc2nc(-c3ccccc3)nc3ccccc23)n[nH]1 | 96
72 | COc1ccc(OC)c2c(=S)c3ccccc3[nH]c12 | 101
73 | O=c1c2ccccc2[nH]c(=S)n1CCN1CCC(=C(c2ccc(F)cc2)c2ccc(F)cc2)CC1 | 80
74 | Cn1cc(/C=C2\C(=O)Nc3ccc(S(N)(=O)=O)cc32)c2ccccc21 | 93
75 | CC(C)n1cnc2/c(=N/c3cccc(Cl)c3)nc(NCCO)[nH]c21 | 37
76 | COc1cc2ncnc(N3CCN(C(=O)Nc4ccc(Oc5ccccc5)cc4)CC3)c2cc1OC | 78
77 | O=c1cc(-c2cccc3c2Sc2ccccc2S3)oc(N2CCOCC2)c1 | 92
78 | CN(C)CCCn1cc(C2=C(c3c[nH]c4ccccc34)C(=O)NC2=O)c2ccccc21 | 90
79 | Cc1cccc(-c2[nH]c(C(C)(C)C)nc2-c2ccc3c(c2)OCO3)n1 | 69
80 | COc1cc2ncnc(Nc3ccc(Oc4ccccc4)cc3)c2cc1OC | 83
81 | Cc1cc2ncc(-c3ccccc3)nc2cc1C | 87
82 | NC(=O)c1ccc2[nH]c(-c3ccc(Oc4ccc(Cl)cc4)cc3)nc2c1 | 83
